# Data published in PubChem BioAssay (NCATS).
# Records with an inconclusive call do not appear. Values without a mark were called inactive. Calls of active or inactive are those of the source. Calls come from the whole dose curve; as a rule, active = well fitted inhibition curve with a large enough effect; inconclusive = small, poorly fitted or top-dose-only effect; inactive = flat fitted curve, though single readings scatter.
# Test: P-glycoprotein substrates identified in KB-8-5-11 adenocarcinoma cell line, qHTS therapeutic library screen (AID 1346987); note: nearly all actives have a fitted effect of over 65% in size
# Settings: KB-8-5-11 (P-gp overexpressing) viability, CellTiter-Glo, 72 h; series mostly up to 44.5 µM; activity change, negative = cytotoxicity: at the top concentration
# Procedure, shortened: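 Compounds are pinned in dose-response onto KB-8-5-11 cells (500 cells/well, colchicine-free medium) and left 72 h at 37 degree C. CellTiter-Glo luminescence then yields AC50 values.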
# % is set by controls: 0 for no effect and ±100 for the full control effect; potency is the fitted concentration of half-maximal effect.
SMILES,"activity change, negative = cytotoxicity [%]",Potency,outcome
O=S1(=O)CCN(Cc2cc(NCC3CCOCC3)c3[nH]c(-c4ccccc4)cc3c2)CC1,-14.6,,
CN(C)C(=O)NC1(c2ccccc2)CCN(CCC[C@]2(c3ccc(Cl)c(Cl)c3)CCCN(C(=O)c3ccccc3)C2)CC1,,18.4 µM (active),
O=C(NCCO)c1cccc(-c2cc(Nc3ccc(OC(F)(F)F)cc3)ncn2)c1,-23.1,,
COC1CC/C=C(\C)C(=O)Nc2cc(O)cc(c2)CC(C)CC(OC)C(O)C(C)/C=C(\C)C1OC(N)=O (centres undefined),,,inactive [at 17.3 µM]
